# “And” between values parts separate entries of the source, which are not always exact repeats. Equal entries are not always repeated. Compounds without any hit were thinned out: in the full panel of roughly 79,000, 15% have a hit. Unmarked numbers belong to inactive results. The source made the active and inactive calls. Rule as the data show it: active = growth inhibition above about 70%; inactive = the rest.
# What was measured:
# [1] = NCI Yeast Anticancer Drug Screen. Data for the mec2-1 strain (AID 157); settings: S. cerevisiae mec2-1 strain, hits give high values
# In short: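 Vehicle-treated cultures served as reference for growth inhibition of compound-exposed mec2-1 yeast.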
# [2] = NCI Yeast Anticancer Drug Screen. Data for the sgs1 mgt1 strain (AID 161);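 also: 0% = growth of cultures given vehicle only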; settings: S. cerevisiae sgs1 mgt1 strain, hits give high values
# In short: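 Inhibition of yeast growth, normalised to vehicle-treated controls, is reported for a strain bearing genetic alterations in DNA damage repair.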
# [3] = NCI Yeast Anticancer Drug Screen. Data for the cln2 rad14 strain (AID 165);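 also: 0% = growth equal to vehicle treated cultures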; settings: S. cerevisiae cln2 rad14 strain, hits give high values
# In short: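 Each compound was tested on cln2 rad14 yeast. Inhibition of growth was calculated against vehicle-exposed controls.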
# [4] = NCI Yeast Anticancer Drug Screen. Data for the bub3 strain (AID 167); settings: S. cerevisiae bub3 mutant strain, hits give high values
# In short: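 Compounds were applied to a genetically altered yeast strain carrying a cell-cycle control defect. Growth inhibition was scored against vehicle-treated controls.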
# [5] = NCI Yeast Anticancer Drug Screen. Data for the mlh1 rad18 strain (AID 175); settings: S. cerevisiae mlh1 rad18 strain growth inhibition, hits give high values
# In short: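 Vehicle-treated cultures served as the reference for growth inhibition in a yeast strain carrying DNA damage repair alterations exposed to each compound.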
# [6] = NCI Yeast Anticancer Drug Screen. Data for the rad50 strain (AID 155);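 also: 0% = growth of vehicle-only cultures of the same strain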; settings: S. cerevisiae rad50 strain growth inhibition, hits give high values
# In short: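 Yeast carrying a defined DNA repair defect were exposed to test compounds, and growth was compared with vehicle-treated controls to give percent inhibition.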
# [7] = at 5.0 µM (retest, dose inferred, filed as 0.5)
# [8] = at 50.0 µM (retest, dose inferred, filed as 5.0)
SMILES,"growth inhibition [1, 7] [%]","growth inhibition [1, 8]",growth inhibition ([1]; at 50.0 µM),"growth inhibition [2, 7] [%]","growth inhibition [2, 8]",growth inhibition ([2]; at 50.0 µM),"growth inhibition [3, 7] [%]","growth inhibition [3, 8]",growth inhibition ([3]; at 50.0 µM),"growth inhibition [4, 7] [%]","growth inhibition [4, 8]",growth inhibition ([4]; at 50.0 µM),"growth inhibition [5, 7] [%]","growth inhibition [5, 8]",growth inhibition ([5]; at 50.0 µM),"growth inhibition [6, 7] [%]","growth inhibition [6, 8] [%]",growth inhibition ([6]; at 50.0 µM)
Fc1cccc(C2SCc3nc4ccccc4n32)c1F (stereo not given),-5,23%,54.8%,-3,28%,76.2% (active),-12,-7%,40.2%,-5,14%,73.3% (active),-8,7%,92% (active),,,
CN(C)C(=S)/N=c1\ss/c(=N\C(=S)N(C)C)n1-c1cccc(Cl)c1,,,,4,12%,94% (active),4,-13%,80.8% (active),3,-4%,96.2% (active),5,3%,94.2% (active),6,8,95.9% (active)
COc1cccc2c1C(=O)c1c(O)c3c(c(O)c1C2=O)CC(O)(C(=O)CO)CC3OC1CC(N)C(O)C(C)O1.[Cl][Pt+2][Cl].[NH2-].[NH2-] (stereo not given),9,47%,49.5%,11,83% (active),78% (active),8,87% (active),43.5%,0,56%,34.5%,29,94% (active),88.7% (active),,,
OCC(O)C(O)C(O)C(O)C(SCc1ccccc1)SCc1ccccc1 (stereo not given),,,-1.5% and -0.6% and 8.55%,,,6.25% and -7.1% and 8.7%,,,-9.4% and -3.35% and -11.2%,,,-3.7% and -7.25% and 2.05%,,,10.1% and 3.6% and 10.6%,,,9.5% and -3.9% and -5.4%
Cc1cc(O)c(C=NC(=S)C(N)=S)c(=O)o1,13,42%,-19.6%,22,46%,8.7%,14,22%,-4.4%,21,49%,-26.5%,17,42%,-38%,,,
CC(C)C(Cl)CC/C(CBr)=C(\Cl)CCl (stereo not given),29,92% (active),80.8% (active),27,99% (active),92.4% (active),24,96% (active),91.1% (active),23,98% (active),92.3% (active),,,,,,
CN(C)CCNc1ccc2nnn3c4ccc(O)cc4c(=O)c1c23,-3,-4%,-3.1%,,,,19,32%,25.4%,18,32%,-0.1%,27,15%,33.8%,32,51,12.1%
CC(=O)OC[C@@H](OC(C)=O)[C@H](OC(C)=O)c1cnn(-c2ccccc2)n1,-1,-6%,3.15%,-4,14%,3.25%,-1,-2%,-5.7%,13,29%,71.8% (active),3,-3%,12.8%,,,
[Cl][Sn]1([Cl])[CH2]CC[CH2][Sn]([Cl])([Cl])[CH2]CC[CH2][Sn]([Cl])([Cl])[CH2]CC[CH2][Sn]([Cl])([Cl])[CH2]CC[CH2]1,-19,63%,83.3% (active),-3,66%,87.5% (active),-6,47%,69.6%,-9,66%,70.9% (active),-2,83% (active),94% (active),,,
CC(=O)N(c1ccccc1)C(C)C,6,0%,-10.2%,,,,,,,10,79% (active),-1.65%,14,10%,9.8%,6,14,-5.75%
